This is an account of results in the supplement of paper PMC6522484.

Several values for one entry are separate records, joined by “and”; a condition that tells them apart may be missing. Equal entries are not always repeated. ± gives the standard deviation of the averaged measurements.

The test system of the first assay is HCT116. Kind of assay: cell viability (CellTiter-Glo) relative to plate median (fraction of plate median); higher = more viable cells. The conditions noted are these: 5 µM; treatment time 24 h; reporter: TCF4/Wnt. Put shortly:
(§1)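 Values are well luminescence normalised to the plate median, from either a firefly luciferase or a CellTiterGlo readout on parallel plates. The cells, colorectal cancer lines stably transduced with lentiviral 7TFP or TCF4/Wnt firefly luciferase reporters, were treated with library compounds at a final 5 µM for 24 h. The mean of two independent replicates is listed.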
Background: Cellular ATP, detected with luciferase, serves as a proxy for viable cell number.
With `NCCc1ccc(O)c(O)c1`, the cell viability was 1.05 and 1.1.
Compound `CC(C)[C@@H](C)/C=C/[C@@H](C)[C@H]1CC[C@H]2C3=CC=C4C[C@@H](O)CC[C@]4(C)[C@H]3CC[C@]12C` had a cell viability of 1.03 ± 0.14.
The same measure, in the same setting: the value for `CC[N+](CC)(CC)CCOc1cccc(OCC[N+](CC)(CC)CC)c1OCC[N+](CC)(CC)CC` was 0.972 ± 0.017; that for `C/C=C(/C(=C/C)c1ccc(O)cc1)c1ccc(O)cc1` was 0.997 ± 0.061; that for `CCCOc1ccc2[nH]c(NC(=O)OC)nc2c1` was 1.08 ± 0.2.
The same measure, in the same setting: next, `COc1cc(OC)c2c(c1Cl)O[C@@]1(C(=O)CC(=O)C[C@H]1C)C2=O`: 0.983 ± 0.14.
In turn, `CC1=CC2C(C(C)C)CCC(C)(O)C2CC1` (stereo not given) displayed a cell viability of 0.929 ± 0.011.
Same read-out and setting: next, `CC(CCC(=O)O)[C@H]1CCC2C3C[C@H](O)[C@@H]4C[C@H](O)CC[C@]4(C)C3CC[C@@]21C` (stereo partly drawn) [alpha-HYDROXYDEOXYCHOLIC ACID]: 1.1 ± 0.078; `CC(=O)[C@H]1CC[C@H]2[C@@H]3C[C@H](C)C4=CC(=O)CC[C@]4(C)[C@H]3[C@@H](O)C[C@]12C`: 0.981 ± 0.042; `O=C1NC(Cc2ccc(O)cc2)C(=O)N2CCCC12` (stereo not given) [Cyclo(tyrosylprolyl)]: 0.928 ± 0.023.
The same measure, in the same setting: next, `O=c1ccn([C@@H]2O[C@H](COP(=O)(O)OP(=O)(O)OP(=O)(O)O)[C@@H](O)[C@H]2O)c(=O)[nH]1`: 0.89 ± 0.016; `COc1cc(NS(=O)(=O)c2ccc(N)cc2)nc(OC)n1`: 0.924 ± 0.031; `CC(C)(Oc1ccc(C2CC2(Cl)Cl)cc1)C(=O)O` (stereo not given): 0.968 ± 0.074.
On the same count and under the same terms, next, `CC(=O)c1oc2c(C)c3oc(=O)cc(C)c3cc2c1C` [2-Acetyl-3,5,9-trimethylfuro[3,2-g]-chromen-7-one (VFT-04)]: 0.96 ± 0.05; `C=CCCCCCCCCC(=O)[O-].C=CCCCCCCCCC(=O)[O-].[Zn+2]`: 0.903 ± 0.011; `O=C(CCCCCCCCCCCCC1CCCC1)Nc1ccc(S(=O)(=O)c2ccc(NC(=O)CCCCCCCCCCCCC3CCCC3)cc2)cc1`: 1.04 ± 0.087.
`CCCC(=O)O[C@]1(C(=O)CO)CC[C@H]2[C@@H]3CCC4=CC(=O)CC[C@]4(C)[C@H]3[C@@H](O)C[C@@]21C` had a cell viability of 0.958 ± 0.16.
The same measure, in the same setting: next, `NCCCCC(=O)O`: 0.981 ± 0.098.
Still for that read-out and setting: next, `CC(C)NNC(=O)c1ccncc1`: 0.992 ± 0.054; `c1ccc(CC2=NCCN2)cc1`: 1.04 ± 0.075; `CC1(C)S[C@@H]2[C@H](NC(=O)[C@H](N)c3ccccc3)C(=O)N2[C@H]1C(=O)O`: 1.14 ± 0.13.
On the same count and under the same terms, next, `CC(=O)OCC1=C(C(=O)O)N2C(=O)[C@@H](NC(=O)CSc3ccncc3)[C@H]2SC1`: 1.065 ± 0.0071; `COc1cc2c(cc1OC)[C@@H]1Cc3ccc(OC)c(OC)c3CN1CC2`: 0.941 ± 0.038; `Cc1cc(-c2ncc(CC(=O)Nc3ccc(-c4cnccn4)cn3)cc2C)ccn1`: 0.975 ± 0.032.
`O=C(O[C@@H]1Cc2c(O)cc(O)cc2O[C@@H]1c1cc(O)c(=O)c2c(O)c(O)cc([C@H]3Oc4cc(O)cc(O)c4C[C@H]3OC(=O)c3cc(O)c(O)c(O)c3)c2c1)c1cc(O)c(O)c(O)c1`: the cell viability amounted to 0.9235 ± 0.0064.
On the same count and under the same terms, next, `Nc1ccn([C@@H]2O[C@H](CO)[C@@H](O)[C@@H]2O)c(=O)n1`: 0.849 ± 0.092; `C=CC1=C(C)c2cc3[nH]c(cc4nc(cc5[nH]c(cc1n2)c(C)c5CCC(=O)O)C(CCC(=O)O)=C4C)c(C)c3C=C`: 0.964 ± 0.12; `C=C[C@@]1(C)CC(=O)[C@@]2(O)[C@](C)(O1)[C@@H](O)[C@@H](O)C1C(C)(C)CC[C@H](O)[C@@]12C` (stereo not given in full): 0.96 ± 0.051.
The same measure, in the same setting: next, `COCCOC(=O)C1=C(C)NC(C)=C(C(=O)OC(C)C)C1c1cccc([N+](=O)[O-])c1` (stereo not given): 0.916 ± 0.16; `CN[C@H](CC(=O)O)C(=O)O`: 0.966 ± 0.049.

The test system of the next assay is SW480. The description is as above. The conditions noted are these: 5 µM; treatment time 24 h; reporter: 7TFP. Put shortly:
as §1
In the case of `NCCc1ccc(O)c(O)c1`, the cell viability was 0.998 and 0.98.
`CC(C)[C@@H](C)/C=C/[C@@H](C)[C@H]1CC[C@H]2C3=CC=C4C[C@@H](O)CC[C@]4(C)[C@H]3CC[C@]12C` had a cell viability of 1.14 ± 0.099.
Still for that read-out and setting: the value for `CC[N+](CC)(CC)CCOc1cccc(OCC[N+](CC)(CC)CC)c1OCC[N+](CC)(CC)CC` was 0.945 ± 0.093.
Regarding `C/C=C(/C(=C/C)c1ccc(O)cc1)c1ccc(O)cc1`, the cell viability is 1 ± 0.015.
For `CCCOc1ccc2[nH]c(NC(=O)OC)nc2c1`, the cell viability was determined as 1.13 ± 0.071.
The compound `COc1cc(OC)c2c(c1Cl)O[C@@]1(C(=O)CC(=O)C[C@H]1C)C2=O` showed a cell viability of 1.005 ± 0.0071.
Compound `CC1=CC2C(C(C)C)CCC(C)(O)C2CC1` (stereo not given) showed a cell viability of 0.969 ± 0.013.
Same read-out and setting: the value for `CC(CCC(=O)O)[C@H]1CCC2C3C[C@H](O)[C@@H]4C[C@H](O)CC[C@]4(C)C3CC[C@@]21C` (stereo partly drawn) [alpha-HYDROXYDEOXYCHOLIC ACID] was 1.06 ± 0.014.
The same measure, in the same setting: next, `CC(=O)[C@H]1CC[C@H]2[C@@H]3C[C@H](C)C4=CC(=O)CC[C@]4(C)[C@H]3[C@@H](O)C[C@]12C`: 0.958 ± 0.029.
Consider `O=C1NC(Cc2ccc(O)cc2)C(=O)N2CCCC12` (stereo not given) [Cyclo(tyrosylprolyl)], for which the cell viability stood at 0.9425 ± 0.0021.
Still for that read-out and setting: next, `O=c1ccn([C@@H]2O[C@H](COP(=O)(O)OP(=O)(O)OP(=O)(O)O)[C@@H](O)[C@H]2O)c(=O)[nH]1`: 1.04 ± 0.064.
In turn, `COc1cc(NS(=O)(=O)c2ccc(N)cc2)nc(OC)n1` showed a cell viability of 0.956 ± 0.063.
Same read-out and setting: the value for `CC(C)(Oc1ccc(C2CC2(Cl)Cl)cc1)C(=O)O` (stereo not given) was 1.06 ± 0.014; that for `CC(=O)c1oc2c(C)c3oc(=O)cc(C)c3cc2c1C` [2-Acetyl-3,5,9-trimethylfuro[3,2-g]-chromen-7-one (VFT-04)] was 1.085 ± 0.0071.
Same read-out and setting: the value for `C=CCCCCCCCCC(=O)[O-].C=CCCCCCCCCC(=O)[O-].[Zn+2]` was 0.964 ± 0.023; that for `O=C(CCCCCCCCCCCCC1CCCC1)Nc1ccc(S(=O)(=O)c2ccc(NC(=O)CCCCCCCCCCCCC3CCCC3)cc2)cc1` was 1.03 ± 0.028; that for `CCCC(=O)O[C@]1(C(=O)CO)CC[C@H]2[C@@H]3CCC4=CC(=O)CC[C@]4(C)[C@H]3[C@@H](O)C[C@@]21C` was 1.02.
Consider `NCCCCC(=O)O`, for which the cell viability is 1.03 ± 0.021.
The compound `CC(C)NNC(=O)c1ccncc1` had a cell viability of 1 ± 0.083.
The same measure, in the same setting: next, `c1ccc(CC2=NCCN2)cc1`: 0.9775 ± 0.00071; `CC1(C)S[C@@H]2[C@H](NC(=O)[C@H](N)c3ccccc3)C(=O)N2[C@H]1C(=O)O`: 0.969 ± 0.1; `CC(=O)OCC1=C(C(=O)O)N2C(=O)[C@@H](NC(=O)CSc3ccncc3)[C@H]2SC1`: 1.14 ± 0.14.
On the same count and under the same terms, the value for `COc1cc2c(cc1OC)[C@@H]1Cc3ccc(OC)c(OC)c3CN1CC2` was 0.9275 ± 0.0035; that for `Cc1cc(-c2ncc(CC(=O)Nc3ccc(-c4cnccn4)cn3)cc2C)ccn1` was 0.914 ± 0.0028; that for `O=C(O[C@@H]1Cc2c(O)cc(O)cc2O[C@@H]1c1cc(O)c(=O)c2c(O)c(O)cc([C@H]3Oc4cc(O)cc(O)c4C[C@H]3OC(=O)c3cc(O)c(O)c(O)c3)c2c1)c1cc(O)c(O)c(O)c1` was 1.045 ± 0.0071.
Same read-out and setting: the value for `Nc1ccn([C@@H]2O[C@H](CO)[C@@H](O)[C@@H]2O)c(=O)n1` was 1.1 ± 0.064.
In turn, `C=CC1=C(C)c2cc3[nH]c(cc4nc(cc5[nH]c(cc1n2)c(C)c5CCC(=O)O)C(CCC(=O)O)=C4C)c(C)c3C=C` returned a cell viability of 0.963 ± 0.053.
For `C=C[C@@]1(C)CC(=O)[C@@]2(O)[C@](C)(O1)[C@@H](O)[C@@H](O)C1C(C)(C)CC[C@H](O)[C@@]12C` (stereo not given in full), the cell viability worked out at 1.02 ± 0.014.
The same measure, in the same setting: next, `COCCOC(=O)C1=C(C)NC(C)=C(C(=O)OC(C)C)C1c1cccc([N+](=O)[O-])c1` (stereo not given): 0.858 ± 0.11; `CN[C@H](CC(=O)O)C(=O)O`: 0.957 ± 0.0042.
